For eight molecules, outcome and AC50 results are on record in PubChem BioAssay (EPA / NIEHS).

The target of assay [1] is human Peroxisome Proliferator-activated Receptor delta (PPARd), PPARD (gene 5467) (UniProt Q03181). Put plainly: ATG_PPARd_TRANS: Attagene TRANS-FACTORIAL HepG2 Assay for human Peroxisome Proliferator-activated Receptor delta (PPARd) (AID 2283002; active means hit-call score of the fitted dose curve at least 0.9, where 1 is the maximum). The method, boiled down: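 HepG2 cells transiently transfected with GAL4-UAS multiplexed reporter units driven by exogenous chimeric NR-GAL4 proteins; 24 h compound exposure. Reporter mRNA measured by RT-PCR, 6-FAM primer extension, HpaI digestion and capillary electrophoresis; gain of signal fitted relative to DMSO.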

Read-out in assay [2]: Intercellular Adhesion Molecule 1 (ICAM1), ICAM1 (gene 3383)
Nature of the assay: BSK_3C_ICAM1: BioMAP Diversity Plus: 3C Assay for Intercellular Adhesion Molecule 1 (ICAM1) Biomarker Activity (AID 2283003). The settings on record: primary human endothelial cells (HUVEC); actives raise or lower the signal. In short, it runs like this:
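Using DMSO as baseline, bidirectional curve fitting was applied to ICAM-1 ELISA signals from HUVEC in the 3C system, measured 24 h after compound addition.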

Assay [3] in a line: BSK_3C_Proliferation: Cell Proliferation Assessment in the BioMAP Diversity Plus: 3C Assay (AID 2283006).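 On AC50: potency may reflect either rise or fall in cell number versus DMSO.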 The conditions noted are these: primary human endothelial cells (HUVEC). The method, boiled down:
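Measured here: sulforhodamine B (0.1%) staining of TCA-fixed sub-confluent umbilical vein endothelial cultures 48 h post-dosing, absorbance 560 nm. DMSO served as negative control and baseline; both signal gain and loss were modelled.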

Assay [4] has as its target Peroxisome proliferator-activated receptor gamma (Homo sapiens) (UniProt P37231). Nature of the assay: ATG_PPARg_TRANS: Attagene TRANS-FACTORIAL HepG2 Assay for human Peroxisome Proliferator-activated Receptor-gamma (PPARg) (AID 2283007; active means hit-call score of the fitted dose curve at least 0.9, where 1 is the maximum). In short, it runs like this: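 Read-out: reporter mRNA induction, detected by fluorescence after RT-PCR and capillary electrophoresis. Transiently transfected human HepG2 liver cells carrying a chimeric NR-Gal4 construct were dosed for 24 h; activity was fitted upward relative to DMSO.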

Assay [5] addresses Nuclear receptor subfamily 1 group I member 2 (Homo sapiens) (UniProt O75469). Nature of the assay: ATG_PXR_TRANS: Attagene TRANS-FACTORIAL HepG2 Assay for human Pregnane X Receptor (PXR) (AID 2283008; active means hit-call score of the fitted dose curve at least 0.9, where 1 is the maximum). The method, boiled down: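 HepG2 transfected (FuGene 6) with GAL4-UAS reporter units + PXR-Gal4 chimera; dosed 24 h. Total RNA → oligo(dT) RT → PCR → 6-FAM primer extension → HpaI cut → CE. Gain-of-signal vs DMSO.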

Assay [6] deals with Retinoic acid receptor RXR-alpha (Homo sapiens) (UniProt P19793). Put plainly: ATG_RXRa_TRANS: Attagene TRANS-FACTORIAL HepG2 Assay for human Retinoid X Receptor alpha (RXRa) (AID 2283012; active means hit-call score of the fitted dose curve at least 0.9, where 1 is the maximum). In short, it runs like this:
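Chimeric NR-GAL4 trans-activation in HepG2, 24 h treatment; reporter transcripts quantified by fluorescence on capillary electrophoresis, analysed for upward change from DMSO.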

In assay [7] the target is human Retinoid X Receptor beta (RXRb), RXRB (gene 6257) (UniProt P28702). Nature of the assay: ATG_RXRb_TRANS: Attagene TRANS-FACTORIAL HepG2 Assay for human Retinoid X Receptor beta (RXRb) (AID 2283013; active means hit-call score of the fitted dose curve at least 0.9, where 1 is the maximum). The method, boiled down: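 After a 24 h incubation with test chemical, transfected HepG2 cells carrying NR-Gal4 fusions and GAL4-UAS reporter transcription units yield RNA whose reporter cDNA is FAM-labelled, HpaI-cut and sized by capillary electrophoresis; increases over DMSO are scored.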

Assay [8] deals with human Thyroid Receptor alpha (THRa1), THRA (gene 7067) (UniProt P10827). Put plainly: ATG_THRa1_TRANS: Attagene TRANS-FACTORIAL HepG2 Assay for human Thyroid Receptor alpha (THRa1) (AID 2283014; active means hit-call score of the fitted dose curve at least 0.9, where 1 is the maximum). The method, boiled down: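 Transient HepG2 transfection, NR-Gal4 chimera driving GAL4-UAS reporters; 24 h compound exposure; total RNA, oligo(dT) RT, PCR, fluorescent primer extension, capillary electrophoresis. Upward direction vs DMSO control.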

Read-out in assay [9]: Interleukin-1 alpha (IL1a), IL1A (gene 3552)
Nature of the assay: BSK_BE3C_IL1a: BioMAP Diversity Plus: BE3C Assay for Interleukin-1 alpha (IL1a) Biomarker Activity (AID 2283016). The conditions noted are these: primary human bronchial epithelial cells; actives raise or lower the signal. The method, boiled down:
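Measured in human lung primary bronchial epithelial cells: IL-1a by ELISA at 24 h after dosing, with bidirectional fitting against DMSO.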

Read-out in assay [10]: Monocyte Chemoattractant Protein-1 (MCP1), CCL2 (gene 6347)
Put plainly: BSK_3C_MCP1: BioMAP Diversity Plus: 3C Assay for Monocyte Chemoattractant Protein-1 (MCP1) Biomarker Activity (AID 2283017). The settings on record: primary human endothelial cells (HUVEC); actives raise or lower the signal. The method, boiled down: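 HUVEC, 3C system; 24 h chemical exposure; MCP-1 by ELISA; bidirectional curve fit vs DMSO baseline.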

Read-out in assay [11]: Monocyte Chemoattractant Protein-1 (MCP1), CCL2 (gene 6347)
Nature of the assay: BSK_4H_MCP1: BioMAP Diversity Plus: 4H Assay for Monocyte Chemoattractant Protein-1 (MCP1) Biomarker Activity (AID 2283018). The conditions noted are these: primary human endothelial cells (HUVEC); actives raise or lower the signal. In short, it runs like this:
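Primary human umbilical vein endothelium is exposed to chemical for 24 h before MCP-1 is assayed by ELISA. Concentration-response fitted bidirectionally relative to DMSO.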

Read-out in assay [12]: Human Leukocyte Antigen - DR isotype (HLADR), HLA-DRA (gene 3122)
Nature of the assay: BSK_3C_HLADR: BioMAP Diversity Plus: 3C Assay for Human Leukocyte Antigen - DR isotype (HLADR) Biomarker Activity (AID 2283019).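 On outcome: ELISA of cell-surface HLA-DR on HUVEC 24 h after dosing.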 The conditions noted are these: primary human endothelial cells (HUVEC); actives raise or lower the signal. In short, it runs like this: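 HUVEC, 3C stimulation, 24 h post-dose; HLA-DR by ELISA; bidirectional curve fit vs DMSO baseline; gain or loss of signal scored.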

Read-out in assay [13]: Interleukin-8 (IL8), CXCL8 (gene 3576)
Nature of the assay: BSK_3C_IL8: BioMAP Diversity Plus: 3C Assay for Interleukin-8 (IL8) Biomarker Activity (AID 2283020). The conditions noted are these: primary human endothelial cells (HUVEC); actives raise or lower the signal. In short, it runs like this: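 Using DMSO-treated wells as the baseline, bidirectional curve fitting was applied to ELISA-measured IL-8 from human umbilical vein endothelial cultures sampled 24 h after compound addition.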

Read-out in assay [14]: Monokine induced gamma interferon (MIG), CXCL9 (gene 4283)
Put plainly: BSK_3C_MIG: BioMAP Diversity Plus: 3C Assay for Monokine induced gamma interferon (MIG) Biomarker Activity (AID 2283021). The settings on record: primary human endothelial cells (HUVEC); actives raise or lower the signal. The method, boiled down:
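ELISA-measured MIG in dosed HUVEC 3C cultures at 24 h, analysed by bidirectional fitting with DMSO defining baseline activity.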

For assay [15], the target named is human Retinoic Acid Receptor beta (RARb), RARB (gene 5915) (UniProt P10826). Put plainly: ATG_RARb_TRANS: Attagene TRANS-FACTORIAL HepG2 Assay for human Retinoic Acid Receptor beta (AID 2283004; active means hit-call score of the fitted dose curve at least 0.9, where 1 is the maximum). The method, boiled down: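 Readout is reporter mRNA induction: RNA reverse-transcribed, PCR-amplified, FAM-labelled, HpaI-cut and resolved by capillary electrophoresis. Transiently transfected HepG2 cells carrying exogenous NR–Gal4 chimeras were dosed for 24 h; activity fitted upward relative to DMSO.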

Assay [16] deals with human RAR-related Orphan Receptor gamma (RORg), RORC (gene 6097) (UniProt P51449). Put plainly: ATG_RORg_TRANS: Attagene TRANS-FACTORIAL HepG2 Assay for human RAR-related Orphan Receptor gamma (RORg) (AID 2283011; active means hit-call score of the fitted dose curve at least 0.9, where 1 is the maximum). In short, it runs like this:
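Transient MRTU transfection of HepG2 (TRANS format, exogenous NR-Gal4 chimera). 24 h dosing. Total RNA → oligo(dT) RT → PCR → 6-FAM labelling → HpaI cut → CE. Gain vs DMSO.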

Read-out in assay [17]: E-selectin (Homo sapiens) (UniProt P16581)
Nature of the assay: BSK_3C_Eselectin: BioMAP Diversity Plus: 3C Assay for Eselectin Biomarker Activity (AID 2283015).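 Further: cell surface E-selectin protein quantified by ELISA 24 h after dosing.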 The conditions noted are these: primary human endothelial cells (HUVEC); actives raise or lower the signal. In short, it runs like this: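 HUVEC, 3C stimulation; compound exposure 24 h; E-selectin by ELISA; gain- or loss-of-signal fitted bidirectionally vs DMSO baseline.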

Assay [18] concerns the target human RAR-related Orphan Receptor beta (RORb), RORB (gene 6096) (UniProt Q92753). Put plainly: ATG_RORb_TRANS: Attagene TRANS-FACTORIAL HepG2 Assay for human RAR-related Orphan Receptor beta (RORb) (AID 2283010; active means hit-call score of the fitted dose curve at least 0.9, where 1 is the maximum). The method, boiled down:
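Multiplexed transcription-factor reporter assay: HepG2 cells transiently carrying NR-Gal4/GAL4-UAS constructs, 24 h treatment, mRNA quantified by RT-PCR plus capillary electrophoresis fluorescence; activity scored as induction over DMSO.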

Assay [19] concerns the target human Retinoic Acid Receptor gamma (RARg), RARG (gene 5916) (UniProt P13631). Put plainly: ATG_RARg_TRANS: Attagene TRANS-FACTORIAL HepG2 Assay for human Retinoic Acid Receptor gamma (RARg) (AID 2283009; active means hit-call score of the fitted dose curve at least 0.9, where 1 is the maximum). In short, it runs like this: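 Gain-of-signal relative to DMSO is reported from fluorescent capillary electrophoresis of RT-PCR reporter products. These came from HepG2 cells expressing transfected RARg-GAL4 chimeras with UAS reporters, harvested 24 h after dosing.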

The target in assay [20] is Retinoic acid receptor alpha (Homo sapiens) (UniProt P10276). Nature of the assay: ATG_RARa_TRANS: Attagene TRANS-FACTORIAL HepG2 Assay for human Retinoic Acid Receptor alpha (RARa) (AID 2283005; active means hit-call score of the fitted dose curve at least 0.9, where 1 is the maximum). The method, boiled down:
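HepG2 transiently transfected with multiplex GAL4-UAS reporter units including a human RARa–GAL4 chimera; 24 h compound exposure. Reporter mRNA quantified by RT-PCR, 6-FAM labeling and capillary electrophoresis; gain of signal versus DMSO.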

SMILES strings stand for the structures. Inconclusive results are not listed. Activity calls are given as the source filed them. How the source made its calls, unless noted: active means hit-call score of the fitted dose curve at least 0.9, where 1 is the maximum; inactive means score below 0.9.

Sequence of human Retinoid X Receptor beta (RXRb), RXRB (gene 6257) (P28702 whole entry, looked up, the tested form may be a part): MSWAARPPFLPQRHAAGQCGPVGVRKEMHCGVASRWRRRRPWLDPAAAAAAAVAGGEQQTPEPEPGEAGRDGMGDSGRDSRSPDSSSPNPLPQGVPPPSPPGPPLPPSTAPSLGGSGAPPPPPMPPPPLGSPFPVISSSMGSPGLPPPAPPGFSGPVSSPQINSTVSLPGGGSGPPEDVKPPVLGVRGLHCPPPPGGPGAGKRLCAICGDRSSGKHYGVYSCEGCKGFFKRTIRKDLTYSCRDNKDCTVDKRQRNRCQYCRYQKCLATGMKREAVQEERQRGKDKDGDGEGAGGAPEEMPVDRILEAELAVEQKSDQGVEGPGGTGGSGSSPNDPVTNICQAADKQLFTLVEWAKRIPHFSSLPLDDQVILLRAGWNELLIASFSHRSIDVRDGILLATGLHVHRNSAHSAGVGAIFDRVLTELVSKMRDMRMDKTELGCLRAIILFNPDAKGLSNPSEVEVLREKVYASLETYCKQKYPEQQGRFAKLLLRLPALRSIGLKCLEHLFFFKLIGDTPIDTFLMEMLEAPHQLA
Sequence of human RAR-related Orphan Receptor gamma (RORg), RORC (gene 6097) (P51449 whole entry, looked up, the tested form may be a part): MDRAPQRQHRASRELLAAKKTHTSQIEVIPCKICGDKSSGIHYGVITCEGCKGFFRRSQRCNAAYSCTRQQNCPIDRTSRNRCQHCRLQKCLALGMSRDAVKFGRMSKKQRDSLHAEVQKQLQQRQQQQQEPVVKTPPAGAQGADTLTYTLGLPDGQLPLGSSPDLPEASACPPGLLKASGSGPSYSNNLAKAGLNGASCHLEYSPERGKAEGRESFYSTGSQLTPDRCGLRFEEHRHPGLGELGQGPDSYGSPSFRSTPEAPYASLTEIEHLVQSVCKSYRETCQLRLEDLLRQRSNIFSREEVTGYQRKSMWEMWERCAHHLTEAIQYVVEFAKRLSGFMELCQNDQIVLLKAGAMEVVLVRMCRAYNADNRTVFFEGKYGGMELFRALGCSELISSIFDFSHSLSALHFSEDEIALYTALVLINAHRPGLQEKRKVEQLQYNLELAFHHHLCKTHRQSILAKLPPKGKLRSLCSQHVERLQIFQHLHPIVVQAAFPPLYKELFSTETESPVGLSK
Sequence of Nuclear receptor subfamily 1 group I member 2 (Homo sapiens) (O75469 whole entry, looked up, the tested form may be a part): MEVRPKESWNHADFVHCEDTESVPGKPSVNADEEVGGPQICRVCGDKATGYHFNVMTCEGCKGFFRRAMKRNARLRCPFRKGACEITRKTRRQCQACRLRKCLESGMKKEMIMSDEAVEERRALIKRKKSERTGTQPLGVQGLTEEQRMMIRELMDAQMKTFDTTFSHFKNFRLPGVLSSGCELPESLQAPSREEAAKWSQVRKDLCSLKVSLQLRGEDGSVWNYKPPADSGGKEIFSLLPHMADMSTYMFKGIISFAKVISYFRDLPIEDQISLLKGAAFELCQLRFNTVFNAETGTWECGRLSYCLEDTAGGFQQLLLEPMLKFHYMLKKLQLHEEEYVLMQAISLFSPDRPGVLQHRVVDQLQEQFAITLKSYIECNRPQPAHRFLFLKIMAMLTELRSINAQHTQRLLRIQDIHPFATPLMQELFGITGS
Sequence of human Peroxisome Proliferator-activated Receptor delta (PPARd), PPARD (gene 5467) (Q03181 whole entry, looked up, the tested form may be a part): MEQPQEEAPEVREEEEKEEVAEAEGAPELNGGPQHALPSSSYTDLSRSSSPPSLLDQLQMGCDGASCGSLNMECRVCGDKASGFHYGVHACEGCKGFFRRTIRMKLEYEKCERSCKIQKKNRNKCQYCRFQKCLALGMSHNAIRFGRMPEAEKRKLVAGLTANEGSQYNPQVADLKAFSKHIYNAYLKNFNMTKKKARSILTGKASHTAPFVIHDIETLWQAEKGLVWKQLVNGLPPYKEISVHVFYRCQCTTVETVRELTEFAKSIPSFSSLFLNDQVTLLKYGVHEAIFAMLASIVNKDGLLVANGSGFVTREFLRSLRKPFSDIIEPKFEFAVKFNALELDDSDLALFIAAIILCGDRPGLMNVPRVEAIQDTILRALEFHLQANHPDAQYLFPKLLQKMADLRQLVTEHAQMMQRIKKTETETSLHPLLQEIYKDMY
Sequence of E-selectin (Homo sapiens) (P16581 whole entry, looked up): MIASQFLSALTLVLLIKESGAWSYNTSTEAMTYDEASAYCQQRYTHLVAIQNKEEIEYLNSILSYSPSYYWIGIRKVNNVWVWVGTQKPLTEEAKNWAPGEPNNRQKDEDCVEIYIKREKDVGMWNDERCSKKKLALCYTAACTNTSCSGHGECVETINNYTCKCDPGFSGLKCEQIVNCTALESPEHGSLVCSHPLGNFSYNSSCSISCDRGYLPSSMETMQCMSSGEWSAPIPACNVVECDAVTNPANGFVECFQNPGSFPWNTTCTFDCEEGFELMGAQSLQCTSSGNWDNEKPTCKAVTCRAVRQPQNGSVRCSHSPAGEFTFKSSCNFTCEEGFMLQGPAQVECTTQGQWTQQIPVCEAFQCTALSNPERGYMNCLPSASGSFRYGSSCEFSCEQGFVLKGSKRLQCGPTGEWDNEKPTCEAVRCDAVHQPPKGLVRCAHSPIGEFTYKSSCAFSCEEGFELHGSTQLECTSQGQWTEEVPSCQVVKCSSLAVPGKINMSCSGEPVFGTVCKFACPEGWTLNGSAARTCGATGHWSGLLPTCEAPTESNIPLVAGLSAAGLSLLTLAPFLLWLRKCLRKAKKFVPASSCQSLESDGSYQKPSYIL
Sequence of human Thyroid Receptor alpha (THRa1), THRA (gene 7067) (P10827 whole entry, looked up, the tested form may be a part): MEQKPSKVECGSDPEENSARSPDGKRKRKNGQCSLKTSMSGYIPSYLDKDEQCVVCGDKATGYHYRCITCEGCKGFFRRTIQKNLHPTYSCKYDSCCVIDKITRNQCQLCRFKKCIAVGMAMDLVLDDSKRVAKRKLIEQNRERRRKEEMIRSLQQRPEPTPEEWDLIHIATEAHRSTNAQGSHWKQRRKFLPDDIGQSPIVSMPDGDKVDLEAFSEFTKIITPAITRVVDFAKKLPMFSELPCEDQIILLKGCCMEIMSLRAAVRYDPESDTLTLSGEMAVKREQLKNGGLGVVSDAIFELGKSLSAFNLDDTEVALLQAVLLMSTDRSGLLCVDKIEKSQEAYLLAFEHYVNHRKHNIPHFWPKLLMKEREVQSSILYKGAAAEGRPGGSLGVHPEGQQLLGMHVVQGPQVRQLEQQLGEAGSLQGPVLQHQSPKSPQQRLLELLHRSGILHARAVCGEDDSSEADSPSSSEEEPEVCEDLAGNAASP
Sequence of Retinoic acid receptor RXR-alpha (Homo sapiens) (P19793 whole entry, looked up, the tested form may be a part): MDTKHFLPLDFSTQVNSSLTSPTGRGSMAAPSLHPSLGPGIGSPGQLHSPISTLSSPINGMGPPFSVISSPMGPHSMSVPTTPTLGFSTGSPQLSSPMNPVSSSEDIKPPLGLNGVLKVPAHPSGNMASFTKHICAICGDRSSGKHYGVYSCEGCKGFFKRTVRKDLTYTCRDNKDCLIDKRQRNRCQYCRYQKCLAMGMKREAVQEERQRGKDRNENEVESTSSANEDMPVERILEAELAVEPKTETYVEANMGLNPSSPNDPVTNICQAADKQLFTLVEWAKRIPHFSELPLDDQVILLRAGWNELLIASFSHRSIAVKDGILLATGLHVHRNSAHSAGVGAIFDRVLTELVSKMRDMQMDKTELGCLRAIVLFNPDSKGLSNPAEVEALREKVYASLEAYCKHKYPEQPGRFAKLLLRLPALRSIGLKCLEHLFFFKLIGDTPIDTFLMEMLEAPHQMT
Sequence of human RAR-related Orphan Receptor beta (RORb), RORB (gene 6096) (Q92753 whole entry, looked up, the tested form may be a part): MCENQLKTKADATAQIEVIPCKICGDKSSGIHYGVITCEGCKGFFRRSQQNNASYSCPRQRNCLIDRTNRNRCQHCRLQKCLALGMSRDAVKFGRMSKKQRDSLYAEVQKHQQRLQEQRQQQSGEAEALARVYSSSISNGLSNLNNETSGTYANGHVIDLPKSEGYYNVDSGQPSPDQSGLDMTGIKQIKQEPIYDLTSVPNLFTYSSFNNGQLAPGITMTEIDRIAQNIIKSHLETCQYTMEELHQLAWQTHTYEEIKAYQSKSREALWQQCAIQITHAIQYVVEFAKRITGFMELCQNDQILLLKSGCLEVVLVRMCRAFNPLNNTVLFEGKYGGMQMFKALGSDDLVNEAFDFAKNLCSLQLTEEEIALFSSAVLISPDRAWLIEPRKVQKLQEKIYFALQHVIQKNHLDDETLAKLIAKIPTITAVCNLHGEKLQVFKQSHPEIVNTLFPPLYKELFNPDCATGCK
Sequence of human Retinoic Acid Receptor beta (RARb), RARB (gene 5915) (P10826 whole entry, looked up, the tested form may be a part): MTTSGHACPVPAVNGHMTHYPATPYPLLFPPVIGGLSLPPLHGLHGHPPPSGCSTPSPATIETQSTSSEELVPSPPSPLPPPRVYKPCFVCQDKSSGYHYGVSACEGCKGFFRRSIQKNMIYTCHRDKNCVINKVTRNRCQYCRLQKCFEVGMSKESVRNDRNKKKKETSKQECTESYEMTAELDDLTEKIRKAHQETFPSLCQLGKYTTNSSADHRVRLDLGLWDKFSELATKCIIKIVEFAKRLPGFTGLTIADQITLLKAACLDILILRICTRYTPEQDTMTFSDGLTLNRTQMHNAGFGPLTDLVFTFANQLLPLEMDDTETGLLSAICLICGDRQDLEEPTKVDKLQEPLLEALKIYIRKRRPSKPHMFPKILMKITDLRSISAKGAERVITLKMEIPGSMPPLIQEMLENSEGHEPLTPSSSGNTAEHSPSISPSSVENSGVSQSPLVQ
Sequence of Peroxisome proliferator-activated receptor gamma (Homo sapiens) (P37231 whole entry, looked up, the tested form may be a part): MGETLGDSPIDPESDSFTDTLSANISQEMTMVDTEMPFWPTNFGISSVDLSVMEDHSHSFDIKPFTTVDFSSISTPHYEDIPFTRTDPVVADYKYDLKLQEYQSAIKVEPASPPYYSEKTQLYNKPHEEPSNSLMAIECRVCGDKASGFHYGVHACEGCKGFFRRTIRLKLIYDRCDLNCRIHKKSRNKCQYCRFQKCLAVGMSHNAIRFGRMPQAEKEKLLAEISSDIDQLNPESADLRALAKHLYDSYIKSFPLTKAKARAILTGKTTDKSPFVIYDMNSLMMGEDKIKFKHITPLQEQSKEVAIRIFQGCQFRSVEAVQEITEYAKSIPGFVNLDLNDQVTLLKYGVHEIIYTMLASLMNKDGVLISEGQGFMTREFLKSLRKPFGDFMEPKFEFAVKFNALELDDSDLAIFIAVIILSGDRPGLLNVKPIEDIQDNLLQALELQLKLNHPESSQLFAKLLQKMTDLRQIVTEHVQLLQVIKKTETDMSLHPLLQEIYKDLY

Take `O=C1CN(N=Cc2ccc([N+](=O)[O-])o2)C(=O)N1`: the molecule was classed as inactive in [1], in [2], in assay [4], in assay [5], in assay [6] and in [8]. In addition, the outcome in assay [9], in assay [10], in assay [11], in assay [12], in assay [13] and in assay [14] was inactive. Also, the AC50 in assay [3] was 13.6 µM (active); in assay [7], 45.6 µM (active).
On to `O=c1[nH]cnc2c1ncn2[C@H]1CC[C@@H](CO)O1`, for which the call in assay [1], in assay [2], in assay [15], in assay [3], in [5] and in [16] was inactive. For the same molecule, the outcome in [6], in assay [8], in assay [17], in assay [10], in assay [12] and in assay [13] was inactive. Further, the result in [14] was inactive.
As to `FC(F)C(F)(F)COCC1CO1` (stereo not drawn), the result in assay [1], in assay [2], in [3], in [4], in assay [18] and in assay [16] was inactive. The molecule was classed as inactive in [6], in assay [17], in assay [9], in assay [10], in assay [11] and in [12]. For the same molecule, the result in [13] and in assay [14] was inactive.
`c1ccc(C(O[C@@H]2CCCN(CCc3ccc4c(c3)OCO4)C2)c2ccccc2)cc1`: the outcome in assay [1], in [2], in assay [16], in assay [7], in assay [8] and in assay [9] was inactive. In addition, the result in assay [10] and in [14] was inactive. For the same molecule, the AC50 in [3] is 28.5 µM (active); in assay [4], 20.7 µM (active); in [5], 0.916 µM (active); in assay [11], 23.6 µM (active); in assay [12], 30.8 µM (active); in assay [13] it was 25.9 µM (active).
As to `O=C(NO)C1(NS(=O)(=O)c2ccc(Oc3ccc(F)cc3)cc2)CCOCC1`, the call in assay [1], in [2], in assay [15], in assay [3], in [19] and in assay [16] was inactive. Also, the call in assay [6], in [8], in assay [17], in assay [10], in assay [11] and in [12] was inactive. Further, the outcome in [13] and in [14] was inactive. For the same molecule, the half-maximal activity concentration (AC50) in assay [5] was 31.7 µM (active).
For `NNC(=O)c1ccncc1`, the molecule was classed as inactive in assay [1], in assay [2], in assay [3], in [4], in assay [5] and in [18]. For the same molecule, the molecule was classed as inactive in assay [16], in assay [6], in [8], in [10], in assay [11] and in [12]. For the same molecule, the outcome in [13] and in assay [14] was inactive.
For the molecule `c1ccc2cc3ccccc3cc2c1`, the outcome in [1], in assay [2], in [15], in assay [3], in assay [5] and in assay [19] was inactive. In addition, the outcome in [6], in [8], in assay [10], in assay [12], in assay [13] and in assay [14] was inactive.
With `FC(F)(F)COC(OCC(F)(F)F)OCC(F)(F)F`, the molecule was classed as inactive in assay [1], in assay [2], in assay [15], in [20], in assay [3] and in assay [5]. The molecule was classed as inactive in assay [18], in assay [16], in [6], in assay [7], in assay [17] and in [9]. Moreover, the outcome in assay [10], in assay [11], in assay [12], in assay [13] and in assay [14] was inactive.

The AC50 is the concentration giving half of the maximal activity seen.
